Shown are actives, neighbours in structure and some others; about 3.5% of the full set was active somewhere.
MITF inh – inhibitors of human MITF; O75030; AlphaScreen MITF homodimerization, bead proximity signal; inhibition, % at 2.6 µM; actives 0.91% (n = 650,000); AID 1259374; in the data active means inhibition above about 50%
Target sequence (O75030 whole entry, looked up): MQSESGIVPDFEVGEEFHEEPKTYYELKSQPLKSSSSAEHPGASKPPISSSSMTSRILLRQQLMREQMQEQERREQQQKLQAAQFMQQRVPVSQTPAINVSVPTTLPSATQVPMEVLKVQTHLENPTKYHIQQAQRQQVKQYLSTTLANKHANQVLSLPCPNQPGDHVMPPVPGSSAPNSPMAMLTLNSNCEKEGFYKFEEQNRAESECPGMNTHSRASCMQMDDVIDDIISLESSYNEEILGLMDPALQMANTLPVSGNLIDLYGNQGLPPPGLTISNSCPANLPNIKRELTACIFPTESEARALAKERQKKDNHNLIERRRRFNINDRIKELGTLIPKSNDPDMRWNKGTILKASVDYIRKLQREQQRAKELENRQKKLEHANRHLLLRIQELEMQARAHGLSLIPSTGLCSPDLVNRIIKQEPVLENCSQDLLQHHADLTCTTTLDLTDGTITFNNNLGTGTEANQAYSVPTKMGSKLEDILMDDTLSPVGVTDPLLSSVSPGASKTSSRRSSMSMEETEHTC
TEAD-YAP block – TEAD-YAP interaction inhibition; actives 1.4% (n = 640,000); HEK-TIYL cells, TEAD-Gal4/YAP UAS-luciferase luminescence; inhibition, % at 9.12 µM; in the data active means inhibition above about 32%
FBW7 activator – human FBW7 E3 ligase activation, primary screen. actives 0.13% (n = 650,000). normalized activity (activation), % at 26.1 µM. AID 1259310. AlphaScreen FBW7–phospho-cyclin E peptide binding, activator screen; in the data active means normalized activity above about 1.9%;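 further: purified mutant Fbw7 with reduced substrate affinity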
GPR151 activ – activators of human GPR151; actives 1% (n = 650,000); PathHunter beta-arrestin GPR151 cells, luminescence; AID 1508602; activation, % at 11.2 µM; Q8TDV0; in the data active means activation above about 4.9%
MITF inh conf – human MITF inhibition, confirmation. shares compounds with MITF inh. AlphaScreen MITF homodimerization, biotin/His-MITF beads. inhibition, % at 2.6 µM. actives 16% (n = 4,700). AID 1259372;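 active means inhibition above a cutoff derived from the DMSO control wells, cut at about 28% in these data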;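 further: inhibitors lower the bead chemiluminescence by keeping MITF from dimerizing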
AlphaScreen DR – optically interferes with AlphaScreen signal in dose response; actives 6% (n = 480); AID 1259373; IC50, µM; AlphaScreen optical interference counterscreen, cell-free; shares compounds with MITF inh; call rule not given here
AS interf ctr – counter-screen: compounds optically interfering with AlphaScreen; inhibition, % at 2.6 µM; actives 7.6% (n = 4,700); AID 1259376; LysRS AlphaScreen counterscreen, signal interference, triplicate; shares compounds with MITF inh;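 active means inhibition above a cutoff derived from the DMSO control wells, cut at about 30% in these data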
Numbers stand for hits; . = inactive; / = no result shown.

SMILES	MITF inh	TEAD-YAP block	FBW7 activator	GPR151 activ	MITF inh conf	AS interf ctr	others
COc1ccc(C(=O)N2CCN(Cc3cccnc3)CC2)cc1	67	.	.	.	.	.
COCCCNC(=O)/C(C#N)=C/c1ccc(OCC(=O)O)c(OC)c1	62	.	.	.	35	.	AlphaScreen DR=.
COc1ccc(C(=O)Oc2ccc3c(c2)O/C(=C\c2ccncc2)C3=O)cc1OC	.	.	.	.	/	/
CCOc1ccccc1OCCCNCCO	57.9	.	.	.	.	.
COc1ccccc1NC(=O)C(=O)N/N=C/c1ccc2c(c1)OCO2	.	.	.	.	/	/
Cc1ccccc1NC(=O)CC(C)S(=O)(=O)c1cc2c(cc1C)NC(=O)CO2 (stereo unspecified)	.	.	.	.	/	/
COc1cc(CN(C)CCc2ccccn2)cc(OC)c1OC	73.9	.	.	.	.	.
CC(=O)Nc1sc2c(c1C#N)CCN(C(C)=O)C2	.	.	.	.	/	/
NC1=NN=C(c2ccc3c(c2)OCCO3)CS1	.	.	.	.	/	/
NNC(=O)CNc1ccc(I)cc1	.	.	.	.	/	/
CCOC(=O)c1ccccc1N1C(=O)C2C3C=CC(C3)C2C1=O (stereo unspecified)	.	.	.	.	/	/
C=CCNC(=O)Cc1coc2cc(C)cc(C)c12	.	.	.	.	/	/
CCCCC(=O)Nc1ccc(NC(=O)C(C)C)nc1	.	.	.	.	/	/
CCOC1(OCC)N=C(N)C2(C#N)C(c3ccc(NC(C)=O)cc3)C12C#N (stereo unspecified)	54.9	.	.	.	.	.
Cc1cc(C(=O)NNC(=S)NC(=O)/C=C/c2ccccc2Cl)n[nH]1	72.1	.	.	.	34.4	70.5
O=C(Nc1cccc(C(F)(F)F)c1)c1ccc(F)c(S(=O)(=O)N2CCN(c3cccc(Cl)c3)CC2)c1	.	.	.	.	/	/
CC(C)C(NC(=O)/C(=C\c1cccc([N+](=O)[O-])c1)NC(=O)c1ccccc1)C(=O)O (stereo unspecified)	.	.	.	.	/	/
COc1cccc(C(=O)N2CCN(C3CCN(Cc4ccccc4)CC3)CC2)c1	54	.	.	.	.	.
COc1ccc(CCNC(=O)c2sc3nc(C)nc(N4CCC(C)CC4)c3c2C)cc1OC	.	.	.	.	/	/
O=C(CN1C(=O)NC2(CCCCCC2)C1=O)NC(=O)NCc1ccco1	70.3	.	.	.	70.6	.	AlphaScreen DR=.
Cc1cc(NC(=O)c2ccc3c(c2)C(=O)N(N2C(=O)c4ccccc4C2=O)C3=O)no1	.	.	.	.	/	/
CCOC(=O)c1c(N)sc2c1CCN(C)C2	.	.	.	.	/	/
CC(C)CCn1c(N(C)C)nc2c1c(=O)n(C)c(=O)n2C	.	.	.	.	/	/
CNC(=O)c1c(NC(=O)CN2C(=O)CCC2=O)sc2c1CCC(C)C2 (stereo unspecified)	.	.	.	.	/	/
CN1CCN(CC(=O)Nc2c3c(nc4c2CCC4)CCCC3)CC1	74.3	.	.	.	.	.
SMILES	MITF inh	TEAD-YAP block	FBW7 activator	GPR151 activ	MITF inh conf	AS interf ctr	others
COc1cc(OC)c(OC)cc1CN1CCN(Cc2ccco2)CC1	81	.	.	.	.	.
Fc1ccc(CN2CCN(C3CC4CCC3C4)CC2)cc1 (stereo unspecified)	79	.	.	.	.	.
Cc1cccc(CNC(=O)C2CC23CCN(C(=O)c2c(-c4ccccc4)noc2C)CC3)n1 (stereo unspecified)	80	.	.	.	.	.
Cc1cc(C)c(S(=O)(=O)N2CCN(C)CC2)cc1C	.	.	.	.	/	/
Cn1cc(-c2nc(Nc3ccc(-n4cnc(N5CCOCC5)n4)cc3)ncc2F)cn1	.	.	.	.	/	/
CN(C(=O)CSc1nnc2n(C)c(=O)c3ccccc3n12)C1CCCCC1	.	.	.	.	/	/
CC[C@H](O)C(=O)N1CCCN(S(=O)(=O)c2cccc3cnccc23)CC1	.	.	.	.	/	/
COc1cc2nc(CN(C)Cc3nccs3)nc(N)c2cc1OC	73	.	.	.	48	100
COc1cccc(CN2CCN(C3CCCC3)CC2)c1OC	61.1	.	.	.	.	.
COc1cccc(CN2CCN(C3CCCC(C)C3)CC2)c1OC (stereo unspecified)	69.8	.	.	.	.	.
CC(C)c1cccc(OCCOCCNC(C)(C)C)c1	67	.	.	.	.	.
COc1ccc(/C=C2\SC(=Nc3ccc(O)cc3)NC2=O)cc1	.	.	.	.	/	/
C1=CC2CC1CC2CN1CCN(C2CCCCCC2)CC1 (stereo unspecified)	55.2	.	.	.	.	.

Screening data (PubChem)
